The values below come from ChEMBL document CHEMBL1961873, “Compounds: GSK PKIS; Assays: Nanosyn kinase panel” (2012).

Assay [1] concerns the target Mast/stem cell growth factor receptor Kit (Homo sapiens) (UniProt P10721). Conditions: at 1 µM.
Assay [2] has as its system Mast/stem cell growth factor receptor Kit (Homo sapiens), P10721 [D816V]. Conditions: at 0.1 µM.
For assay [3] the test system is unchanged. Conditions: at 1 µM.
The test system of assay [4] is Mast/stem cell growth factor receptor Kit (Homo sapiens), P10721 [T670I]. Conditions: at 0.1 µM.
Chain of Mast/stem cell growth factor receptor Kit (Homo sapiens), P10721 [T670I] (P10721 whole entry T670I): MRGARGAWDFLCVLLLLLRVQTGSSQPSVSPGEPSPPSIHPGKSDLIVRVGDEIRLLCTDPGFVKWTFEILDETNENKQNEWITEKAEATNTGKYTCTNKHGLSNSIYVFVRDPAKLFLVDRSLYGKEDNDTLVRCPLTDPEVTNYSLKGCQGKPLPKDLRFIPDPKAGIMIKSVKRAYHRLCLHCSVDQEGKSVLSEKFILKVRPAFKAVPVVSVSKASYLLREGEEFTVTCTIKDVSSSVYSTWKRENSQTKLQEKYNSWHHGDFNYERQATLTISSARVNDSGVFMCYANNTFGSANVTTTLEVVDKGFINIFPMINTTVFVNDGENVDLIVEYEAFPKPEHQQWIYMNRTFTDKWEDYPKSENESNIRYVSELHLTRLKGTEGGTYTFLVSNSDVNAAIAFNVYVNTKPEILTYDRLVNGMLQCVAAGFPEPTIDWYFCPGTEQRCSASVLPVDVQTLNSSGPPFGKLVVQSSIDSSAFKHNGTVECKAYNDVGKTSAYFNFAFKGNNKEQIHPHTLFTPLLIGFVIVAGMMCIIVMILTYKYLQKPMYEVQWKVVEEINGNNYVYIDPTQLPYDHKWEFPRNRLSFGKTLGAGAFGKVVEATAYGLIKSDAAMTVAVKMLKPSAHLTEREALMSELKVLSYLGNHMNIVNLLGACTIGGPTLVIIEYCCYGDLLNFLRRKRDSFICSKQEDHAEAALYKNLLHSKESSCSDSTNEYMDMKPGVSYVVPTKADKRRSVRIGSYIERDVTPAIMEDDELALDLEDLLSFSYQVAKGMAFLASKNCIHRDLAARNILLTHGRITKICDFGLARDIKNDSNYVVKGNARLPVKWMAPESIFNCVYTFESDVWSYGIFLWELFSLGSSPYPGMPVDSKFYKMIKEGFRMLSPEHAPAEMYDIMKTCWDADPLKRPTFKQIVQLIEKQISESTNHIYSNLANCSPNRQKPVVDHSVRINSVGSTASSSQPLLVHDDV
Assay [5] has the same test system. Conditions: at 1 µM.
Assay [6] has as its system Mast/stem cell growth factor receptor Kit (Homo sapiens), P10721 [V560G]. Conditions: at 0.1 µM.
For assay [7] the test system is unchanged. Conditions: at 1 µM.
Assay [8] addresses Tyrosine-protein kinase Lck (Homo sapiens) (UniProt P06239). Conditions: at 0.1 µM.
For assay [9] the target is unchanged. Conditions: at 1 µM.
Assay [10] deals with Leukocyte tyrosine kinase receptor (Homo sapiens) (UniProt P29376). Conditions: at 0.1 µM.
Chain of Leukocyte tyrosine kinase receptor (Homo sapiens) (P29376 whole entry): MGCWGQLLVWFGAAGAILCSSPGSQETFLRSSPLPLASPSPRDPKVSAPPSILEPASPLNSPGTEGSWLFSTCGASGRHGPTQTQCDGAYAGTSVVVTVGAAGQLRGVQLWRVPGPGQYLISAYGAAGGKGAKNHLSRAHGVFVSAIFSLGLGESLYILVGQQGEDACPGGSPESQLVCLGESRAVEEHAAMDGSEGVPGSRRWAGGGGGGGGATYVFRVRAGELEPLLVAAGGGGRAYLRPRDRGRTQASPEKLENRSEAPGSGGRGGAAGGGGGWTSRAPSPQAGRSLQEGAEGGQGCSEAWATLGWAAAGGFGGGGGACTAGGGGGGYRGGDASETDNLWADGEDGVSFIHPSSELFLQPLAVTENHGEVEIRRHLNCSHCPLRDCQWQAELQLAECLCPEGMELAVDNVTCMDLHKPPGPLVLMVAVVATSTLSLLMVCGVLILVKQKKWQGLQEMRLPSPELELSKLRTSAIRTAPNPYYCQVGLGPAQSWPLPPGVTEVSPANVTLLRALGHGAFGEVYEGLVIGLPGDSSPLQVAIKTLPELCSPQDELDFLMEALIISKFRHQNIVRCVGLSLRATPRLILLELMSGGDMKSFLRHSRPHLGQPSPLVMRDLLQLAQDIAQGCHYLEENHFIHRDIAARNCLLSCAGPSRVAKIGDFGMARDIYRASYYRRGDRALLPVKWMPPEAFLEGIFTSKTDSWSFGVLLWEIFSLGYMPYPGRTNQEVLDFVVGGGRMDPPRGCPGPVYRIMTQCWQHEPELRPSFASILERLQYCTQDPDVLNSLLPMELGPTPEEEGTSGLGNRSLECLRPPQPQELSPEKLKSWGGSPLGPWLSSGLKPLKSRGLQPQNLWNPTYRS
Assay [11] shares this target. Conditions: at 1 µM.
The target in assay [12] is Tyrosine-protein kinase Lyn (Homo sapiens) (UniProt P07948). Conditions: at 0.1 µM.
Chain of Tyrosine-protein kinase Lyn (Homo sapiens) (P07948 2-512 limits assumed): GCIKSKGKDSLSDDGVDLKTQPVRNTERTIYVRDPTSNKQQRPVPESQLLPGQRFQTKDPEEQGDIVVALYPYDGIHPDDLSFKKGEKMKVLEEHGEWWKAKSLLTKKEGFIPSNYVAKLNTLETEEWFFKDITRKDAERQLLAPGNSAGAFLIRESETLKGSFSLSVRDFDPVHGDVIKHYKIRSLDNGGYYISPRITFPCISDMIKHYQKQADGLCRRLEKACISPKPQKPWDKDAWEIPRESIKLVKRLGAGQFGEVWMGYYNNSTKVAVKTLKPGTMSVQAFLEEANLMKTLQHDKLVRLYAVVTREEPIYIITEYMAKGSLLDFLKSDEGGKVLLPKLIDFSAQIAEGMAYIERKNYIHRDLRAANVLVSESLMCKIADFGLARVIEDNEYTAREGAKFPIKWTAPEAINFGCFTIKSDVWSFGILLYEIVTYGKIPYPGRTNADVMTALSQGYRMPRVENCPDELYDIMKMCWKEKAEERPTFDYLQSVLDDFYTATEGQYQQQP
The target is the same in assay [13]. Conditions: at 1 µM.
The target is the same in assay [14]. Conditions: at 0.1 µM. This is another data set of the same source.
For assay [15] the target is unchanged. Conditions: at 1 µM. This is another data set of the same source.
In assay [16] the target is T1, Tyrosine-protein kinase Mer (Homo sapiens) (UniProt Q12866).
T1 sequence (whole entry): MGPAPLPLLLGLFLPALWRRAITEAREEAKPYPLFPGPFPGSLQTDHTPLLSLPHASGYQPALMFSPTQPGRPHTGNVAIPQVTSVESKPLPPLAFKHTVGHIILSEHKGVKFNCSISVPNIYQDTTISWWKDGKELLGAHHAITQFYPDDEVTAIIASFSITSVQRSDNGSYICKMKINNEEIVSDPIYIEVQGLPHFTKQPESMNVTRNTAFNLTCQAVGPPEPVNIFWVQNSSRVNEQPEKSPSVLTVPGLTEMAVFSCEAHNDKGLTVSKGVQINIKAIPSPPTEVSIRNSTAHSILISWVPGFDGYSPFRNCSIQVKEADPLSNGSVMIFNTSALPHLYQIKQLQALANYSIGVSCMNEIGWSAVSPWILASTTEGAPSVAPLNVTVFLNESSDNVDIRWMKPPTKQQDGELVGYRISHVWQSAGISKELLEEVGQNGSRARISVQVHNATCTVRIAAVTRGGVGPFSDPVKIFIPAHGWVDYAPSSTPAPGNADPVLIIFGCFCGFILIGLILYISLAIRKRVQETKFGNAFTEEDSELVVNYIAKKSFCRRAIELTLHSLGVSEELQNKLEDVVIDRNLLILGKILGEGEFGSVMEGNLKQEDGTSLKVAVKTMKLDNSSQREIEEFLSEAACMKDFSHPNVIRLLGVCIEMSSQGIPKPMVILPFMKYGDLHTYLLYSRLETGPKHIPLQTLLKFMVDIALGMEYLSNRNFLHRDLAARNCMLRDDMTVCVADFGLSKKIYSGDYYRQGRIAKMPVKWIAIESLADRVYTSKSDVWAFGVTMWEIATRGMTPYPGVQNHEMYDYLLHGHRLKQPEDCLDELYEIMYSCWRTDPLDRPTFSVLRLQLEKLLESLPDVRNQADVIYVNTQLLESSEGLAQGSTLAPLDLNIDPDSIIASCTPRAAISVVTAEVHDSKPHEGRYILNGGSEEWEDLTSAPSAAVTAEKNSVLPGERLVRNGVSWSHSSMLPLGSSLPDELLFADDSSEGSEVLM
Conditions: at 0.1 µM.

Assay [17] concerns the target T1, Tyrosine-protein kinase Mer (Homo sapiens). Conditions: at 1 µM.
The target in assay [18] is Hepatocyte growth factor receptor (Homo sapiens) (UniProt P08581). Conditions: at 0.1 µM.
Chain of Hepatocyte growth factor receptor (Homo sapiens) (P08581 whole entry): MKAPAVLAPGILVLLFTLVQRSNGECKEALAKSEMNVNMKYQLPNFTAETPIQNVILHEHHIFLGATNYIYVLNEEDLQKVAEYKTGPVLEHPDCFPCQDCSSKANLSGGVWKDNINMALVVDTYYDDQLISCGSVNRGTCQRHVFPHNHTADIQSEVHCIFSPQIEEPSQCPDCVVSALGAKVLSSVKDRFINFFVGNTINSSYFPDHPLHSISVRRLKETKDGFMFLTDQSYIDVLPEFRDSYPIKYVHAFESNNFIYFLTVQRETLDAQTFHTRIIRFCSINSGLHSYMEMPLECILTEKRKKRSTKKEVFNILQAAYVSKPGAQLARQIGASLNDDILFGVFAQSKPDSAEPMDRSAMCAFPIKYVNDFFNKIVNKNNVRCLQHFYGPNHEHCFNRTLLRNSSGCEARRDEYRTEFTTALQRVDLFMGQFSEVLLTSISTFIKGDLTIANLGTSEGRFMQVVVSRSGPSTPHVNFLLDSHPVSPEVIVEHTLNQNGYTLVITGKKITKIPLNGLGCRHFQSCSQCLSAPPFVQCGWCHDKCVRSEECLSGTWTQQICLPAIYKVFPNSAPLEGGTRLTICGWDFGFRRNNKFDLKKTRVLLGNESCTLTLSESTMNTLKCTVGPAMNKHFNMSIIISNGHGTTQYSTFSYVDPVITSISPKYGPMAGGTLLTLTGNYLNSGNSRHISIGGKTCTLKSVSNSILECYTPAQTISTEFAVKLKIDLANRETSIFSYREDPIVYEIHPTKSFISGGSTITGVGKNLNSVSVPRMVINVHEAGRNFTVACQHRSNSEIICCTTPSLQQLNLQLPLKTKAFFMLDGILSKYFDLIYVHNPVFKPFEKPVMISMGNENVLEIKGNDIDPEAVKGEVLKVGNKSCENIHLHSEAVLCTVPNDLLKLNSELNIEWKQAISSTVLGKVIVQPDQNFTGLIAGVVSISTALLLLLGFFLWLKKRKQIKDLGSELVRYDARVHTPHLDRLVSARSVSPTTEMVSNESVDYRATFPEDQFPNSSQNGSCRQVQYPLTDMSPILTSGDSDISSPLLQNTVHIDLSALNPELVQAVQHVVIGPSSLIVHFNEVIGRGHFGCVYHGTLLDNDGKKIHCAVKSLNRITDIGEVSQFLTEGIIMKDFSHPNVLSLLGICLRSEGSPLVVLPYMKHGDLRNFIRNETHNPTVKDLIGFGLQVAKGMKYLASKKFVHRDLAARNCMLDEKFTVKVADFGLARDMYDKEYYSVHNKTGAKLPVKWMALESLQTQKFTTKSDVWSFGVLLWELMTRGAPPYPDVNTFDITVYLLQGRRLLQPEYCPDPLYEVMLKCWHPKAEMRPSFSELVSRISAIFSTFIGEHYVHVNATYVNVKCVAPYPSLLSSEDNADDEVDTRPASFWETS
Assay [19] shares this target. Conditions: at 1 µM.
Assay [20] addresses T2, Muscle, skeletal receptor tyrosine-protein kinase (Homo sapiens) (UniProt O15146).
T2 sequence (whole entry): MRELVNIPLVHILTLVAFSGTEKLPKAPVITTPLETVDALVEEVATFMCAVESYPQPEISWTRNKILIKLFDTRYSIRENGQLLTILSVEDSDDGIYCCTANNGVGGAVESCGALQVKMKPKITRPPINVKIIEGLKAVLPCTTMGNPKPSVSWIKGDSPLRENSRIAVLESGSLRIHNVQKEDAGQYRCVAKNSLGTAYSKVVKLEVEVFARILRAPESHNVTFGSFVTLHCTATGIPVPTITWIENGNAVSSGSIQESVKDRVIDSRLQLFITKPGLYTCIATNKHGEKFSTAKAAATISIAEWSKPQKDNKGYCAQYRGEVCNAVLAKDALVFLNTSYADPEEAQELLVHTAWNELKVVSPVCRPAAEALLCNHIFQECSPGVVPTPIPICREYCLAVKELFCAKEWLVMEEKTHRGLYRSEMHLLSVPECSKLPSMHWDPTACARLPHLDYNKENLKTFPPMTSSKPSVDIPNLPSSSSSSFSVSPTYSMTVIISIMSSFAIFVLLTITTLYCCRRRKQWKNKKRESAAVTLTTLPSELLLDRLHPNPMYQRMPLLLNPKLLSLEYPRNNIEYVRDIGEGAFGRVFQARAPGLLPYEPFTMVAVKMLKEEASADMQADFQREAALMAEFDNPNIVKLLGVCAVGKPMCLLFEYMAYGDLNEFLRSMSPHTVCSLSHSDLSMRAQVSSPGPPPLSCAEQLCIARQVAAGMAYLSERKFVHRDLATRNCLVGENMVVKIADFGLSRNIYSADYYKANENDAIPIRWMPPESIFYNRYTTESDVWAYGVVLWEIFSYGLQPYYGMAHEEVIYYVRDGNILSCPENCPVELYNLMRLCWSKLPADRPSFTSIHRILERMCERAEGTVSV
Conditions: at 0.1 µM.

Chain of Tyrosine-protein kinase Lck (Homo sapiens) (P06239 2-509 limits assumed): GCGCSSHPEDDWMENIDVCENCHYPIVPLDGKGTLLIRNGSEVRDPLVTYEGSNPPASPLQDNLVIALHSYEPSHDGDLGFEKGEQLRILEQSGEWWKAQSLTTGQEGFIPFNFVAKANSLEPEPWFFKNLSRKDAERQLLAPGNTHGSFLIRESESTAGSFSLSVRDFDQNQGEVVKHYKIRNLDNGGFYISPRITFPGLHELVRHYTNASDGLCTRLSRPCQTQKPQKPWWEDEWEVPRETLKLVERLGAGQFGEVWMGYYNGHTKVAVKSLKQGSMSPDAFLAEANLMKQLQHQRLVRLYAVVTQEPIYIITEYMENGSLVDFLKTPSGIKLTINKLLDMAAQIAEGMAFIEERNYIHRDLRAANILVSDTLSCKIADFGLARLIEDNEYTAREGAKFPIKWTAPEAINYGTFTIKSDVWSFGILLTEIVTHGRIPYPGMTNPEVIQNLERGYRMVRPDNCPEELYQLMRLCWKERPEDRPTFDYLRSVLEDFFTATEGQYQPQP
Chain of Mast/stem cell growth factor receptor Kit (Homo sapiens), P10721 [D816V] (P10721 whole entry D816V): as the sequence (P10721 whole entry T670I) above, with I670T, D816V counted along it
Chain of Mast/stem cell growth factor receptor Kit (Homo sapiens), P10721 [V560G] (P10721 whole entry V560G): as the sequence (P10721 whole entry T670I) above, with V560G, I670T counted along it
Chain of Mast/stem cell growth factor receptor Kit (Homo sapiens) (P10721 whole entry): as the sequence (P10721 whole entry T670I) above, with I670T counted along it

In general, inhibition refers to the relative decrease from the control value, in per cent. Regarding `CCN1CCC(CC(=O)Nc2n[nH]c3nc(-c4cccs4)c(Br)cc23)CC1`, the inhibition in assay [1] was -0.08%; in assay [2] it was -1.28%; in assay [3], -0.19%; in assay [4] it was -3.78%; in assay [5] it was 0.16%; in [6], 3.05%. The inhibition was 2.07% in assay [7]; -1.7% in assay [8]; 4.73% in [9]; 0.15% in assay [10]; 0.89% in assay [11]; 0.07% in assay [12]. The inhibition in assay [13] was 1.67%; in [14], -0.46%; in assay [15] it was 1.82%; in assay [16] it was -0.67%; in assay [17], 3.05%; in assay [18], -0.73%. The inhibition is -0.38% in [19] and 0.33% in [20].

For the compound `COc1cc2ncn(-c3cc(OCc4ccccc4Cl)c(C(N)=O)s3)c2cc1OC`, the inhibition is 15.6% in [1]; 0.27% in assay [2]; -0.43% in [3]; 2.57% in assay [4]; 8.11% in assay [5]; 2.29% in assay [6]. The inhibition in assay [7] came out at 3.13%; in [8], 2.94%; in assay [9], 19%; in assay [10], 1.19%; in assay [11], 4.03%; in [12], 3.15%. Also, the inhibition is 25.6% in assay [13]; 2.45% in assay [14]; 21.1% in assay [15]; 1.26% in assay [16]; 8.5% in assay [17]; -0.6% in [18]. Moreover, the inhibition is 19.7% in [19] and 4.75% in assay [20].

As to `Cc1nnc(-c2ccc(C)c(-c3ccc(C(=O)Nc4cccc(C#N)c4)cc3)c2)o1`, the inhibition came to 6.9% in assay [1]; 2.18% in assay [2]; 2.02% in assay [3]; 0.85% in [4]; 1.69% in [5]; 0.81% in assay [6]. Further, the inhibition in assay [7] came to 2.86%; in assay [8] it was 1.89%; in assay [9], 2.99%; in assay [10], 2.14%; in [11], 1.76%; in [12] it was 3.98%. The inhibition in assay [13] turned out to be 6.36%; in [14] it was 2.18%; in assay [15] it was 5.78%; in assay [16] it was 0.8%; in [17], 2.51%; in [18], 3.66%. In addition, the inhibition in assay [19] is -0.54%; in assay [20], 2.58%.

Turning to `Nc1ncnc2occ(-c3ccc(NC(=O)Nc4cc(C(F)(F)F)cc(C(F)(F)F)c4)cc3)c12`, the inhibition in assay [1] was 90.6%; in assay [2], -2.07%; in [3], 10.8%; in [4], 22%; in assay [5] it was 88.4%; in [6] it was 33.8%. The inhibition in [7] was determined as 82.2%; in [8], 6.28%; in assay [9] it was 38.8%; in [10] it was 2.1%; in assay [11], 23.7%; in assay [12], 4.96%. For the same compound, the inhibition was 37% in assay [13]; 3.86% in [14]; 34% in assay [15]; 0.69% in assay [16]; 14.4% in [17]; -0.72% in assay [18]. The values for the inhibition in assay [19] and in [20] were 10.3% and 77.6%, respectively.

Consider `CCn1c(-c2nonc2N)nc2c(C#CC(C)(C)O)nc(OC[C@@H](N)c3ccccc3)cc21`, for which the inhibition in [1] was 2.86%; in [2] it was -1.77%; in assay [3], 1.93%; in assay [4], -1.49%; in assay [5], -0.45%; in assay [6], 2.19%. For the same compound, the inhibition in assay [7] is 2.43%; in assay [8], -1.85%; in [9], 0.18%; in [10], 0.55%; in assay [11], 9.21%; in assay [12], -0.29%. Moreover, the inhibition in assay [13] is 1.01%; in assay [14] it was -1.22%; in assay [15], 0.53%; in [16] it was -0.92%; in assay [17] it was 0.47%; in assay [18], -2.86%. The values for the inhibition in assay [19] and in [20] were -4.52% and -0.69%, respectively.

`O=C1NC(=O)C(c2cccc(Cl)c2)=C1Nc1ccc(O)c(Cl)c1`: the inhibition in [1] was -2.75%; in [2], 0.75%; in [3], -6.88%; in assay [4], -1.24%; in assay [5], -2.14%; in assay [6], -1.77%. Further, the inhibition in assay [7] stood at 1.92%; in assay [8] it was 1.6%; in [9] it was 6.56%; in assay [10], 0%; in assay [11], 0.35%; in assay [12], 1.27%. Besides, the inhibition in assay [13] was 3.18%; in assay [14] it was 0.38%; in assay [15] it was 3.63%; in assay [16], -0.5%; in assay [17] it was 3.08%; in assay [18] it was 0.77%. For the same compound, the inhibition in [19] was determined as 3.7%; in assay [20], 0.25%.
